Bioassay records deposited in PubChem BioAssay by National Center for Advancing Translational Sciences (NCATS).
Tau fibril ThT – tau fibrillization inhibition (ThT binding) | P10636 | recombinant tau K18 P301L, heparin-induced fibrillization, ThT fluorescence | Potency, µM (top dose mostly 57.4 µM), usual class: inhibitors | 2.1% of 270,000 active | AID 1460; note: nearly all actives have a fitted effect of over 55% in size
Target sequence (P10636 561-689 P618L limits assumed): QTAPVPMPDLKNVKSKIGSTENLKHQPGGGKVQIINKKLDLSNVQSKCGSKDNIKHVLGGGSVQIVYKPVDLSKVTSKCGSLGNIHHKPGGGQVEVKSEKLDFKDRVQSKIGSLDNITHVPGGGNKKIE
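In this qHTS, human K18 P301L tau is incubated with compound and heparin for 6 hr at 37 C, and Thioflavin T fluorescence then reports fibril load.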
Tau fibril FP – blocks human tau fibril formation measured by polarization. P10636. K18 P301L tau heparin fibrillization, Alexa594 FP, 6 h. Potency, µM (series often up to 57.7 µM), most hits filed as inhibitors. 0.39% of 280,000 active; note: nearly all actives have a fitted effect of over 55% in size
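Human tau K18 […] P301L fragment, 15 uM unlabeled plus 0.24 uM Alexa 594-labeled tau (final), with compound and 20 uM heparin in 100 mM sodium acetate pH 7; 6 hr at 37 C, then Alexa 594 FP read.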
G9a inh – G9a (human) methyltransferase inhibition | G9a H3K9 monomethylation, AlphaScreen, 2 h | Potency, µM (top dose mostly 102 µM), actives largely listed as inhibitors | 8.8% of 350,000 active | AID 504332; note: nearly all actives have a fitted effect of over 75% in size
Target sequence (Q96KQ7 913-1193 limits assumed): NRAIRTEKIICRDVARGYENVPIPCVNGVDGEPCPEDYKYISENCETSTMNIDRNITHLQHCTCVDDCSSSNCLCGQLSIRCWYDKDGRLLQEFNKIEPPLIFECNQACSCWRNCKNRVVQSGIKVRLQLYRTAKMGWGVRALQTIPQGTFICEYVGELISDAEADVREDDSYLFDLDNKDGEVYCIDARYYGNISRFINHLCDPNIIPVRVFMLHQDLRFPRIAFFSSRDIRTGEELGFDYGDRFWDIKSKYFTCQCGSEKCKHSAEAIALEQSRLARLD
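G9a (20 nM) preincubated 15 min RT with compounds, then 500 nM biotinylated H3K9 peptide and 20 uM SAM added; 2 h RT reaction. Monomethyl-H3K9 product detected by AlphaScreen with anti-H3K9me1 antibody, streptavidin donor and anti-rabbit IgG acceptor beads.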
Sfp inh – Sfp phosphopantetheinyl transferase inhibition. Biochemical Sfp PPTase activity, qHTS. AID 1490. 3.5% of 310,000 active. Potency, µM, actives largely listed as inhibitors. Q9F4F7;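 note: the enzyme is Sfp with the accession as filed and its product quenches rhodamine fluorescence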
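With Hepes-Na pH 7.6 buffer containing 10 mM MgCl2, Sfp (15 nM) modified BHQ-2-YbbR (12.5 uM) using rhodamine-CoA (5 uM). Two reads 30 minutes apart at 525/598 nm yielded each well's rate.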
Tau fluor counter – counter-screen for tau fibril formation inhibitors; tau K18 P301L Alexa594 fluorescence, heparin fibrillization; Potency, µM (top dose mostly 57.7 µM); 0.93% of 280,000 active; note: nearly all actives have a fitted effect of over 55% in size
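Human tau K18 P301L (15 uM unlabeled, 0.24 uM Alexa 594-labeled) in 100 mM sodium acetate pH 7 with 20 uM heparin, 6 hr at 37 C. ThT 30 uM added, 1 hr ambient; Alexa 594 FP and total fluorescence read at 555/632 nm.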
Coupling enz – inhibits coupling enzyme system, counter-screen for aldolase hits; AID 2472; 0.67% of 290,000 active; coupling enzyme system counterscreen, AmpLite Red fluorescence; activity change, negative = inhibition, % at 58.2 µM, hits read low; in the data active = activity change below about -30%
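Activity here indicates interference with the coupling reaction, not aldolase inhibition. Compounds at 57.5 uM final met coupling enzymes for 10 min at RT; substrate and AmpLite Red detection followed, with a 525/598 nm fluorescence read after 20 min.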
Of the large screens only hits and unclear results are named; the others gave an inactive call; ! = not active in a repeat; [ ] = remark or other dose. A selection: hits, their analogues and other compounds. The true share with any hit is near 11%. Unless noted, calls come from the whole dose curve; as a rule, active = well fitted curve in the direction sought with a large enough effect; inconclusive = small, poorly fitted or top-dose-only effect, or another doubt; inactive = no such curve, though single readings can be large; an effect the other way counts as inactive or inconclusive.

O=C(NC1CCCC1)c1cccnc1N1CCCCCC1	none
Cc1cc(/C=N\NC(=O)COc2cccc3cccnc23)c(C)n1-c1ccccc1	Tau fibril ThT 25µM, G9a inh inconclusive, Tau fluor counter inconclusive
O=[N+]([O-])c1ccc2[nH]c3c(c2c1)CCCC3	Tau fibril ThT inconclusive, G9a inh 40µM, Tau fluor counter inconclusive
Cn1c(SCC(=O)N/N=C/C=C/c2ccco2)nc2ccccc21	Tau fibril ThT inconclusive, Tau fibril FP inconclusive, G9a inh 7.1µM
CCN(CC)C(=O)Cn1c(=O)n(CCCC(=O)NCc2ccccc2)c(=O)c2sccc21	none
CCOC(=O)N1CCN(CC(=O)N2c3ccccc3CCc3ccccc32)CC1	G9a inh 10µM
Cc1nc(Cl)sc1C(=O)Nc1cccc2ccccc12	none
Clc1ccc(-c2nc3ncccn3c2Nc2ccc3c(c2)OCCO3)cc1	Tau fluor counter inconclusive
O=C(CNS(=O)(=O)c1cccc(F)c1)OCC(=O)N1CCCC1=O	none (no result: Tau fibril ThT, Tau fibril FP, Sfp inh, Tau fluor counter, Coupling enz)
CN(CCc1ccccn1)C1CC(=O)N(c2ccc(Cl)cc2)C1=O (stereo not given)	Tau fibril ThT inconclusive, G9a inh 5µM
CC(=O)c1c(C)oc2c1cc(NS(=O)(=O)c1ccc(C(C)(C)C)cc1)c1ccccc12	Tau fluor counter inconclusive (no result: Sfp inh, Coupling enz)
COc1ccc(-n2c(=S)[nH]c3cc(C(=O)NCCCN4CCCC4=O)ccc3c2=O)cc1OC	G9a inh 35µM, Sfp inh inconclusive
Cc1noc(C)c1CSc1nc2ccccc2s1	Tau fibril ThT inconclusive
COc1ccc(C(=O)n2nnc3ccccc32)cc1Br	G9a inh inconclusive
CCOC(=O)CNC(=O)N1CCCN(S(=O)(=O)c2ccc3c(ccn3CC)c2)CC1	none (no result: Sfp inh, Coupling enz)
CC(=O)Nc1ccc(S(=O)(=O)NC2CC2)cc1	none (no result: Tau fibril ThT, Tau fibril FP, Tau fluor counter)
CCOc1ccc(C(=O)N2CCCN(C(=O)c3ccc(OCC)cc3)CC2)cc1	G9a inh 32µM
CN(Cc1ccccc1)C(=S)NC(=O)c1cccs1	G9a inh 40µM (no result: Tau fibril ThT, Tau fibril FP, Tau fluor counter)
CC1CCN(C(c2ccc(N(C)C)cc2)c2nnnn2Cc2ccccc2)CC1 (stereo not given)	Tau fibril ThT inconclusive, G9a inh 16µM, Tau fluor counter inconclusive
COc1ccccc1C(=O)NNC(=O)c1ccccc1	none (no result: Tau fibril ThT, Tau fibril FP, Tau fluor counter)
Nc1c(N=Nc2ccc(-c3ccc(N=Nc4cc(S(=O)(=O)O)c5ccccc5c4N)cc3)cc2)cc(S(=O)(=O)O)c2ccccc12	Tau fibril ThT 1.1µM, G9a inh 3.5µM, Sfp inh 45µM
Cc1ccccc1-c1nccc(-n2ccnc2)n1	Sfp inh 56µM (no result: G9a inh)
Cc1ccc(-c2csc(-c3c[nH]c4ccccc34)n2)c(C)c1	Tau fibril ThT 14µM, Tau fibril FP inconclusive, Tau fluor counter 10µM[quencher]
COc1ccc(-n2c(=O)c3c(c4cc(OC)ccc4n3C)n(C)c2=O)cc1	none (no result: Sfp inh, Coupling enz)
COc1ccc(-c2nc3sc(CCNC(=O)Cc4ccc(F)cc4)c(C)n3n2)cc1	Tau fibril ThT inconclusive, Tau fibril FP inconclusive (no result: Sfp inh, Coupling enz)
Cc1cc(CN(C)C(=O)CC2C(=O)NCCN2Cc2ccc(F)c(F)c2)on1 (stereo not given)	none (no result: G9a inh)
O=C(COc1ccccc1)N1CCN(c2ccc([N+](=O)[O-])c(N3CCCCC3)c2)CC1	Tau fibril ThT inconclusive, G9a inh inconclusive
Cn1c(CCNC(=O)OC(C)(C)C)n[nH]c1=S	G9a inh inconclusive
CN(C(=O)COC(=O)C1CCN(S(=O)(=O)c2cccs2)CC1)c1ccccc1	none
COc1ccc(C2=CC(=O)OC3(CCCC3)O2)cc1	G9a inh 45µM
Cc1cccc(C)c1NC(=O)N1CCC(C(N)=O)(N2CCCCC2)CC1	none (no result: Sfp inh, Coupling enz)
C#CCOCCOCCOCCNc1nc(N2CCN(C(=O)[C@H]([C@@H](C)CC)n3cc(CCCN=C(N)N)nn3)CC2)nc(N2CCN(C(=O)[C@H](C)n3cc(CCCN=C(N)N)nn3)CC2)n1	G9a inh 40µM
